# Source: publication PMC5540273 (PLoS ONE, 2017)
# Test system: CDK8
# Conditions: concentration: 1 μM, replicates: in singlicate; n = 1
# 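Also: KINOMEscan kinase panel screen.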
row,Compound,%Inh [%]
1,Cc1ccc(C)c(NC(=O)NC2CCN(c3ccnc(Nc4ccc(F)cc4)n3)C2)c1 (stereo not drawn) [GSK1379720],21
2,COc1ccc(CNC(=O)NC2CCN(c3ccnc(Nc4ccc(F)cc4)n3)CC2)cc1 [GSK1379788],45
3,Nc1ncc(-c2cccnc2)c2scc(-c3ccc4c(c3)CCN4C(=O)Cc3ccccc3)c12 [GSK683281],36
4,O=C(Nc1n[nH]c2cc(-c3ccoc3)ccc12)C1CC1 [SB-738481],11
5,O=c1[nH]cc(-c2ccc(N3CCOCC3)cc2)c2sc(-c3cn[nH]c3)cc12 [GSK2276055],0
6,Nc1n[nH]c2cnc(-c3ccccc3)cc12 [SB-642124],0
7,O=C(Nc1cccc(-c2nn3ccccc3c2-c2ccnc(Nc3cccc(C(F)(F)F)c3)n2)c1)c1c(F)cccc1F [GSK292658],14
8,CN(c1ccc(NC(=O)Nc2cc(C(F)(F)F)ccc2F)cc1)c1ccnc(Nc2ccc(S(N)(=O)=O)cc2)n1 [GW809893],98.9
9,CNC(=O)c1ccccc1Nc1nc(Nc2ccc(N3CCOCC3)cc2)ncc1Cl.Cl [GSK1576028],1
10,COC(=O)Nc1nc2ccc(Oc3ccc(NC(=O)Nc4cc(C(F)(F)F)ccc4F)cc3)cc2n1C.Cl [GW692089],77
11,COc1cc2c(cc1OCCN1CCNCC1)ncc1c3ccc(C#N)cc3[nH]c21,19
12,O=C(NC1CCN(c2ccnc(Nc3ccc(F)cc3)n2)C1)c1cc2ccccc2s1 (stereo not drawn) [GSK1379716],52
